GLP1R cytotox: cytotoxicity in counter-screen for GLP-1R inverse agonists. Potency, µM (top dose mostly 38.3 µM), inactives show at the highest dose activity change, negative = inhibition, hits mostly inhibitors. 410,000 compounds, 0.13% hits. HEK293 cAMP-luciferase reporter cells, luminescence, 24 h;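 note: loss of luciferase light is scored as toxicity; potency is the fitted concentration of half-maximal effect; % is set by controls: 0 for no effect and ±100 for the full control effect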
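Seeding density was 200 cells/uL; after overnight-length (12 h) culture, 23 nL compounds went on for 24 h at 37 °C. Readout used a luciferase detection reagent, luminescence taken after 12 min at room temperature.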
D3 antag: antagonists of human D3 dopamine receptor; P35462; D3R cells, DiscoveRx beta-arrestin luminescence, antagonist mode; hits give low values; max response, negative = inhibition, %; 360,000 compounds, 2.5% hits; in the data active = max response below about -50%; inconclusive = no clear call, values can overlap the other calls; note: % is set by controls: 0 for no effect and ±100 for the full control effect
Target sequence (P35462 whole entry, looked up): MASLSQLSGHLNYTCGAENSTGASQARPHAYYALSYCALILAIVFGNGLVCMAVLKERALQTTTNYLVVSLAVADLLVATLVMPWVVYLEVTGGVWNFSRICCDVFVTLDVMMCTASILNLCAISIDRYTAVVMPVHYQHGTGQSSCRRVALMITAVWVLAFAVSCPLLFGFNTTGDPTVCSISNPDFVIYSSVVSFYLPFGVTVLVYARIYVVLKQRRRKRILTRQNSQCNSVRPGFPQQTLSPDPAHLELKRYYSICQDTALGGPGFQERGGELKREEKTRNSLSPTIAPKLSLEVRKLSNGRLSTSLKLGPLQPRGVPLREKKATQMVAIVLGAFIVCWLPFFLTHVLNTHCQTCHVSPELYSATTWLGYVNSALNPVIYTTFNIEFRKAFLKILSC
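Cells expressing the human receptor were seeded at 1500 cells/well, incubated overnight at 37 degrees C in 5% CO2, then exposed to library compounds with dopamine controls for 90 minutes at 37 degrees C before luminescent detection.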
D3 ag: D3 dopamine receptor (human) agonism; P35462; max activation, %; D3R DiscoveRx beta-arrestin cells, luminescence, 90 min; 410,000 compounds, 0.58% hits; AID 652048; in the data active = max activation above about 30%; note: 0% is about no effect
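Cells at 1500/well, incubated overnight, then treated with pinned compounds (dopamine as control) for 90 min at 37 degrees C. DiscoveRx reagent added for 30 - 60 minutes at room temperature; luminescence read.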
GLP1R inv ag: GLP-1 receptor (human) inverse agonism; P43220; HEK293 GLP-1R CRE-luciferase, luminescence, 24 h; GLP-1R form is constitutively active; Potency, µM (titrated, usually from 38.3 µM), for the others: top-dose activity change, negative = inhibition, usual class: inhibitors; 410,000 compounds, 1.6% hits; AID 624417; note: potency is the fitted concentration of half-maximal effect; % is set by controls: 0 for no effect and ±100 for the full control effect; nearly all actives have a fitted effect of over 55% in size
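Readout was luciferase luminescence, measured 12 min after detection reagent at room temperature. Beforehand, GLP-1R reporter HEK293 cells had sat 12 h, then received compounds for 24 hr at 37 deg C.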
ClpP mod: qHTS Assay for Activators of ClpP; ATP-dependent Clp protease proteolytic subunit (Bacillus subtilis (strain 168)), P80244; purified B. subtilis ClpP, FRET peptide cleavage, 20 min; Potency, µM (series often up to 57.5 µM), for inactives: at the top dose activity change, negative = active; 340,000 compounds, 1.9% hits; AID 651965, 2013; active = well fitted falling curve with a large enough effect; inconclusive = small, poorly fitted or top-dose-only effect; inactive = no such curve, though single readings can be large or run the other way; note: potency is the fitted concentration of half-maximal effect; the source files actives as falling curves though it sought activators and does not explain the sign; nearly all actives have a fitted effect of over 65% in size
Target sequence (P80244 whole entry, looked up): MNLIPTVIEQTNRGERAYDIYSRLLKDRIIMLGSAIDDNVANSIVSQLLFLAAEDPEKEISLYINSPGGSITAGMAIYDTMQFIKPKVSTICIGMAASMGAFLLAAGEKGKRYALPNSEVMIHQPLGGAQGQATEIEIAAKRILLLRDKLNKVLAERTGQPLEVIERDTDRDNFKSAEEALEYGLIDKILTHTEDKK
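Buffer: 100 mM Tris/HCl pH8, 100 mM KCl, 0.05% low protease BSA, 2.5% glycerol, 0.01% Tween-20. ClpP 10 microg/mL final; 20 min RT; delta FRET normalized to ADEP and DMSO controls.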
GLP1R ag: agonists of human GLP-1 receptor; AID 624172; 380,000 compounds, 0.007% hits; P43220; Potency, µM (titrated, usually from 45.6 µM), inactives show at the top dose activation, hits mostly activators; HEK293 GLP-1R CRE-luciferase, luminescence, 4-6 h; cells express a hypersensitive GLP-1R form; note: potency is the fitted concentration of half-maximal effect; % of control where 0% means no effect
* hit, by the source's call; ? = inconclusive; / = no result shown. Only some compounds are listed: those with a hit (about 5.7% of all), similar ones and a draw of the others. Unless noted, calls come from the whole dose curve; as a rule, active = well fitted curve in the direction sought with a large enough effect; inconclusive = small, poorly fitted or top-dose-only effect, or another doubt; inactive = no such curve, though single readings can be large; an effect the other way counts as inactive or inconclusive.

SMILES	GLP1R cytotox	D3 antag	D3 ag	GLP1R inv ag	ClpP mod	GLP1R ag
Oc1ccc(Br)cc1CNc1cccc2cccnc12	-16%	?	-10	?	/	15%
O=NCc1ccc([N+](=O)[O-])o1	/	/	/	/	/	0%
CC1CCCN(CCCNC(=O)c2cc3c(Cl)nc4ccccc4c3s2)C1 (configuration not stated)	?	-65*	-13	?	-3%	22%
Cc1ccc(NC(=O)CCC(=O)c2cccs2)nc1	7%	-17	2	13%	-5%	-26%
O=C(Cc1ccc(Br)cc1)N1CCN(c2ccccc2O)CC1	-21%	-1	-1	11µM*	2%	1%
C=CC(COCc1ccccc1)N([C@@H](Cc1ccccc1)C(=O)OC)S(=O)(=O)c1ccccc1Br (some centres not stated)	20%	7	7	3.5µM*	-5%	-2%
Nc1nc(Cl)nc2c1ncn2C1CC(O)C(CO)O1 (configuration not stated)	-5%	2	22	5.6µM*	-4%	19%
CCC(C(=O)Nc1cc(C)ccc1C)n1c(=O)c(C(F)(F)F)nc2ccccc21 (configuration not stated)	4%	/	7	18%	-5%	/
Cc1nnc(Sc2nc3ccccc3o2)c2ccccc12	-28%	-68*	-5	?	0%	-6%
CC(=O)c1ccc(Cc2ccc(C(C)=O)s2)s1	-10%	10	0	28%	-4%	17%
CCCCn1nnc(NC(=S)NC(=O)c2ccc(-c3cccc(Cl)c3Cl)o2)n1	?	-71*	-23	?	10%	0%
CC(C)n1c(=O)c2ccccc2n1CC(=O)N1CCOCC1	-3%	3	-1	27%	5%	-3%
O=C(Cn1nnc(-c2ccccc2)n1)N/N=C/c1cc([N+](=O)[O-])ccc1O	2%	-76*	-20	6%	2%	15%
CCCNC(=O)C1(C)CCCN(C(=O)c2cccc(Cl)c2)C1 (configuration not stated)	3%	16	0	7%	5%	-3%
O=C(CSc1nc2ccccc2[nH]1)c1c[nH]c2ccccc12	15%	-56*	-11	-3%	/	13%
CC(=O)Nc1ccc(N2CCCC(C)C2)c([N+](=O)[O-])c1 (configuration not stated)	-29%	-55*	-12	?	/	2%
COc1cc(C(C)=O)ccc1OCC(=O)N1CCC(Cc2ccccc2)CC1	-4%	10	2	0%	-11%	12%
COC(=O)CC1(C(=O)OC)Oc2ccc(Br)cc2C(=O)N1c1cccc(Cl)c1Cl (configuration not stated)	?	8	22	?	/	4%
CCC1CCc2nc3sc(C(=O)Nc4cccc(F)c4)c(N)c3cc2C1 (configuration not stated)	2%	/	-12	3%	8%	/
CCOC(=O)c1ccccc1NC(=O)c1sc2ncn(CC)c(=O)c2c1C	4%	/	4	18%	-26%	/
CCOC(=O)N(C)c1ccc(C(O)(C(F)(F)F)C(F)(F)F)cc1	4%	10	1	?	32µM*	-2%
O=C(c1ccccc1)c1cn[nH]c1-c1ccccc1O	-7%	-1	-1	8%	-2%	29%
CCCCCCc1ccc(-c2ncc(N)cn2)cc1	8%	17	10	0%	32µM*	-5%
O=C(CCN1CCN(c2ccccc2)CC1)N/N=C/c1ccccc1O	-18%	-67*	-33	?	0%	1%
CCc1cnc2c(c1SCC(=O)Nc1ccc(OC)c(OC)c1)c(=O)n(C)c(=O)n2C	-5%	/	4	12%	1%	/
SMILES	GLP1R cytotox	D3 antag	D3 ag	GLP1R inv ag	ClpP mod	GLP1R ag
CC1CCN(C(=S)NC(=O)c2ccc(C(C)(C)C)cc2)CC1	?	-20	3	8.9µM*	2%	12%
Cc1ccc(NC(=O)c2oc3ccc(S(=O)(=O)N4CCOCC4)cc3c2C)c(C)c1	4%	56	7	?	-1%	9%
Cc1ccc(NC(=O)CN2CCN(S(=O)(=O)c3cccs3)CC2)cc1S(=O)(=O)N(C)C	0%	-19	-15	?	32µM*	2%
CCCCCN1C(C(=O)c2ccccc2)=C(NC(=O)c2ccc(OC)cc2)c2ccccc2S1(=O)=O	-2%	/	-12	-11%	0%	/
CCOc1ccc(C(=O)C(C)OC(=O)C2CCN(c3ccc(C(F)(F)F)cn3)CC2)cc1 (configuration not stated)	1%	29	15	8.9µM*	-3%	12%
COc1ccccc1Cc1c(C(C)(C)C)nc2ccc(C)cn12	-9%	13	-3	-9%	5%	-4%
CCc1nc(N)c(C#N)c(-c2ccc(F)cc2)c1C	7%	10	-2	15%	28µM*	-9%
COc1cccc(OC)c1OCC(C)CNCC1CCCO1 (configuration not stated)	?	-67*	-18	-27%	1%	3%
COc1ccccc1CNC(=O)CCc1c(C)c2cc3c(C)c(C)oc3cc2oc1=O	7%	/	-40	7%	5%	/
CCOc1ccc(CNC2CCCc3ccccc32)cc1 (configuration not stated)	4%	-51*	-22	?	-2%	3%
CC1(C)CC(CC(=O)NC(=S)Nc2ccc([N+](=O)[O-])cc2)C(=O)O1 (configuration not stated)	-17%	-83*	-14	-23%	2%	-11%
OC(COC1CCCCC1)CN1CCN(c2ccccc2)CC1 (configuration not stated)	1%	-61*	4	0%	1%	-9%
O=C(CSc1nnc2n1CCCN2)c1ccc(Cl)cc1	8%	-6	0	0%	14µM*	6%
c1ccc(Cn2ccnc2SCc2nnc(-c3ccccc3)o2)cc1	-4%	16	32*	7%	0%	12%
CCCOc1ccc(CSc2ncn[nH]2)cc1	-1%	-82*	-11	23%	1%	12%
CCOc1ccccc1CNC(=O)c1cn(C)c(=O)c2c1c1ccccc1n2C	-8%	24	7	8%	11µM*	7%
